This is a sample that favours compounds with a hit; in the whole collection about 4.6% have one here.
NALP3 yeast inh: NALP3 inflammasome inhibitors in reconstituted yeast, primary screen, luminescence, uHTS. Yeast reconstituted NLRP3/ASC/caspase-1, beta-gal luminescence, 24 h. inhibition, % at 10 µM. hit rate 0.39% among 330,000;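 active = inhibition of 50% or more; inactive = inhibition below 50%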
tim23-1 inh: growth inhibitors of tim23-1 mutant yeast, primary screen, luminescence, uHTS | hit rate 1.3% among 330,000 | inhibition, % at 20 µM | S. cerevisiae tim23-1 growth, BacTiter-Glo luminescence, 24 h | AID 463212, 2010;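 active = growth inhibition of the mutant yeast at or above 50%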;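 also: temperature-sensitive mutant grown at 25 °C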
TIM10 inh: growth inhibitors of isogenic TIM10 control yeast, primary screen, counter-screen for tim10-1 yeast inhibitor project, luminescence, uHTS; hit rate 1.4% among 330,000; inhibition, % at 10 µM; S. cerevisiae TIM10 strain growth, BacTiter-Glo luminescence, 24 h; AID 463195, 2010;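 active = inhibition of 40% or more at the single tested concentration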;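 also: wild-type TIM10 isogenic control strain grown at permissive 25 °C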
tim10-1 inh: growth inhibitors of tim10-1 mutant yeast, primary screen, luminescence, uHTS. S. cerevisiae tim10-1 ts strain growth, BacTiter-Glo, 24 h. inhibition, % at 20 µM. hit rate 2.2% among 330,000;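 active = inhibition of at least 40%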;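 also: mutant grown at 25 °C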
SKKanGAS inh: S. pyogenes SKKanGAS growth inhibitors in kanamycin, primary screen, streptokinase expression inhibitor project, SKKanGAS strain, BacTiter-Glo luminescence | AID 1662, 2009 | 6 h | hit rate 1.3% among 300,000 | inhibition, % at 7.5 µM;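 active = mean replicate score, as percent of positive control median, at least 50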;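 also: strain carries kanamycin resistance gene driven by streptokinase promoter and grows in 40 µg/ml kanamycin; loss of luminescence reflects streptokinase promoter inhibition or plain growth inhibition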
NALP3 yeast conf: NALP3 inhibitors retested in yeast, confirmation, luminescence, single concentration | yeast expressing human NALP3 | inhibition, % at 10 µM | hit rate 81% among 1,300 | shares compounds with NALP3 yeast inh; in the data active = inhibition above about 48%
Casp1 ASC ctr: CASP1-PYCARD signaling inhibition in yeast, confirmatory test, counterassay for NLRP3 inhibitor program, one-dose; shares compounds with NALP3 yeast inh; yeast expressing Caspase-1-ASC, luminescence counter screen; inhibition, % at 10 µM; hit rate 66% among 1,000
NALP3 yeast rt: NALP3 inhibitors in yeast, repeat test, confirmation, luminescence, single concentration, retest. shares compounds with NALP3 yeast inh. yeast expressing human NALP3, luminescence read-out. inhibition, % at 10 µM. hit rate 53% among 1,000. AID 488794, 2010
Large screens that a line does not name were inactive (follow-up assays come after a bar, where shown). Rule as the data show it, unless noted: active = inhibition above about 50%; inactive = the rest.

COC(=O)C1=C(c2ccc(F)cc2OCc2ccccc2)C[C@@H]2CC[C@H]1N2C(=O)NCc1ccc2c(c1)OCO2	none (no result: SKKanGAS inh)
O=c1[nH]c(=S)n(C2CC2)c(O)c1/C=N/Nc1ccccc1	none
C[C@]12CCC3C(CC[C@H]4C[C@H](O)CC[C@]34C)C1C[C@H](O)[C@@H]2O (stereo partly specified)	NALP3 yeast inh 51 (no result: SKKanGAS inh) | NALP3 yeast conf 50
COC(=O)C1=C(c2ccc(F)cc2OCc2ccccc2)C[C@@H]2CC[C@H]1N2C(=O)NCCCOC(C)C	none (no result: SKKanGAS inh)
CCCCCCCCCCCCCCCC[N+](C)(C)C	NALP3 yeast inh 60, SKKanGAS inh 103 | NALP3 yeast conf 53 | Casp1 ASC ctr 55 | NALP3 yeast rt 59
C=C1C(O)[C@@H]2O[C@]3(CC[C@H](/C=C/C(C)[C@@H]4CC(C)=CC5(O[C@H](C[C@@](C)(O)C(=O)O)CCC5O)O4)O3)CC[C@H]2O[C@@H]1C(O)CC(C)[C@H]1OC2(CCCCO2)CCC1C (stereo partly specified)	none (no result: SKKanGAS inh)
O=C(N/N=C/c1c(O)n(C2CCCCC2)c(=S)[nH]c1=O)c1ccccc1	SKKanGAS inh 80
COc1ccc(-n2c(O)c(C=NCCN3CCN(C(C)=O)CC3)c(=O)[nH]c2=S)cc1	NALP3 yeast inh 53 | NALP3 yeast conf 67 | Casp1 ASC ctr inactive | NALP3 yeast rt inactive
C[C@]12CCC3C(CC[C@H]4C[C@@H](O)CC[C@]34C)C1C[C@H](Br)[C@@H]2O (stereo partly specified)	NALP3 yeast inh 62 (no result: SKKanGAS inh) | NALP3 yeast conf 70
CCC(C)n1c(O)c(/C=N/NC(=O)c2ccncc2)c(=O)[nH]c1=S (stereo unspecified)	SKKanGAS inh 91
Oc1ccc(/C=N/NP(=S)(c2ccccc2)c2ccccc2)cc1	NALP3 yeast inh 56 | NALP3 yeast conf 74 | Casp1 ASC ctr 65 | NALP3 yeast rt 57
COc1cc(/C=N/NP(=S)(c2ccccc2)c2ccccc2)ccc1O	none
CC(C)c1ccc(-n2c(O)c(/C=N/NC(=O)c3ccccc3O)c(=O)[nH]c2=S)cc1	SKKanGAS inh 70
C[C@]12CCC3C(CC[C@H]4C[C@H](O)CC[C@]34C)C1C[C@@H](CCCCl)[C@@H]2O (stereo partly specified)	NALP3 yeast inh 57 (no result: SKKanGAS inh) | NALP3 yeast conf 62
O=C(N/N=C/c1c(O)n(CCc2ccccc2)c(=O)[nH]c1=O)c1ccccc1	SKKanGAS inh 55
CCCCC(=O)N/N=C/c1c(O)n(Cc2ccco2)c(=O)[nH]c1=O	none
N#CC(C#N)=Cc1ccc(-c2ccccc2)o1	NALP3 yeast inh 73 | NALP3 yeast conf 74
CC(C)c1ccc(C2NCc3ccccc3-n3cccc32)cc1 (stereo unspecified)	NALP3 yeast inh 64 | NALP3 yeast conf inactive | Casp1 ASC ctr 60 | NALP3 yeast rt 58
O=C(N/N=C/c1c(O)n(Cc2ccco2)c(=O)[nH]c1=O)c1ccccc1O	SKKanGAS inh 68
CCCCn1c(O)c(/C=N/NC(=O)c2ccncc2)c(=O)[nH]c1=O	none
O=C(N/N=C/c1c(O)n(Cc2ccc(F)cc2)c(=S)[nH]c1=O)c1ccncc1	SKKanGAS inh 101
CC(=O)N1CCN(CCN=Cc2c(O)n(-c3ccc(C)cc3)c(=S)[nH]c2=O)CC1	none
C[C@]12CCC3C(CC[C@H]4C[C@H](O)CC[C@]34C)C1C[C@@H](O)[C@@H]2O (stereo partly specified)	none (no result: SKKanGAS inh)
C[C@]12CCC3C(CC[C@H]4C[C@@H](O)CC[C@]34C)C1CC[C@@H]2N (stereo partly specified)	none (no result: SKKanGAS inh)
CCCCn1c(C)c(C(=O)OCC)c2c(CN3CCCC3)c(O)ccc21	none

High-throughput results deposited in PubChem BioAssay by several laboratories.
